From PubChem BioAssay (NCATS)
Results filed as inconclusive are left out. Where a call stands in place of a potency, no number is given. Active and inactive are the calls of the source. Unless noted, calls come from the whole dose curve; as a rule, active = well fitted curve in the direction sought with a large enough effect; inconclusive = small, poorly fitted or top-dose-only effect, or another doubt; inactive = no such curve, though single readings can be large; an effect the other way counts as inactive or inconclusive.

Assays:
[1] = target: Luciferin 4-monooxygenase (Photinus pyralis) (UniProt P08659); assay: Biochemical firefly luciferase enzyme assay for NPC (AID 624030);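 note: purified P. pyralis luciferase at 10 nM with luciferin and ATP substrate; nearly all actives have a fitted effect of over 70% in size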
How it was run: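 Direct inhibition of firefly luciferase enzyme (10 nM final, 50 mM Tris Acetate) assessed by luminescence within 5 minutes. Percent activity scaled between DMSO and PTC124 positive control, with concentration-effect curves classified by fit quality and response.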

[2] = S16 Schwann cell viability assay (CellTiter-Glo assay) (AID 624031); note: nearly all actives have a fitted effect of over 70% in size; note: potency is the fitted concentration of half-maximal effect
How it was run: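 Cells were seeded at 500-750 per well in phenol red-free DMEM with 10% FBS and left overnight. Compounds or DMSO were pinned in, incubation ran 24 h at 37 °C/5% CO2, then CellTiter-Glo reagent was added and luminescence measured.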

[3] = S16 Schwann cell PMP22 intronic element firefly luciferase assay (AID 624032); note: nearly all actives have a fitted effect of over 30% in size; note: potency is the fitted concentration of half-maximal effect
How it was run: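 Luciferase reporter of PMP22 intronic-element expression in stably transfected S16 rat Schwann cells, read by ONE-Glo luminescence after 24 h compound exposure at 37 C. Activity scaled between DMSO (0%) and positive-control PTC124; concentration-effect curves quality-classified.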

[4] = S16 Schwann cell PMP22 intronic element beta-lactamase assay (AID 624044; calls by dose curve; note: nearly all actives have a fitted effect of over 15% in size)
How it was run: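 Beta-lactamase reporter under a PMP22 intronic regulatory element in stable S16 rat Schwann cells; 24 h compound exposure. 460 nm blue signal normalized between DMSO (0%) and potassium clavulanate, with 535 nm FRET tracking viability; curves classed by r2 and response.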

[5] = test system: 7G8; assay: qHTS profiling for inhibitors of Plasmodium falciparum proliferation (AID 504749); note: nearly all actives have a fitted effect of over 60% in size; note: potency is the fitted concentration of half-maximal effect; settings: P. falciparum in erythrocytes, SYBR Green DNA, 72 h; series mostly up to 28.7 µM
How it was run: (§1)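 SYBR Green fluorescence of parasite DNA, read after lysis and overnight dark incubation, measured growth over 72 h in erythrocyte culture at 0.3% parasitemia and 2.5% hematocrit. Data normalised to DMSO and 0.29 uM artemisinin, with plate-drift correction.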

[6] = test system: AA1029; assay: as above; settings: P. falciparum in erythrocytes, SYBR Green DNA, 72 h; series mostly up to 28.7 µM
How it was run: as §1

[7] = test system: ATS95; assay: as above; settings: P. falciparum in erythrocytes, SYBR Green DNA, 72 h; series mostly up to 28.7 µM
How it was run: as §1

[8] = test system: CP203; assay: as above; settings: P. falciparum in erythrocytes, SYBR Green DNA, 72 h; series mostly up to 28.7 µM
How it was run: as §1

[9] = test system: CP211; assay: as above; settings: P. falciparum in erythrocytes, SYBR Green DNA, 72 h; series mostly up to 28.7 µM
How it was run: as §1

[10] = test system: CP217; assay: as above; settings: P. falciparum in erythrocytes, SYBR Green DNA, 72 h; series mostly up to 28.7 µM
How it was run: as §1

[11] = test system: CP250; assay: as above; settings: P. falciparum in erythrocytes, SYBR Green DNA, 72 h; series mostly up to 28.7 µM
How it was run: as §1

[12] = test system: CP266; assay: as above; settings: P. falciparum in erythrocytes, SYBR Green DNA, 72 h; series mostly up to 28.7 µM
How it was run: as §1

[13] = test system: CP315; assay: as above; settings: P. falciparum in erythrocytes, SYBR Green DNA, 72 h; series mostly up to 28.7 µM
How it was run: as §1

[14] = test system: DIV17; assay: as above; settings: P. falciparum in erythrocytes, SYBR Green DNA, 72 h; series mostly up to 28.7 µM
How it was run: as §1

[15] = test system: ICS; assay: as above; settings: P. falciparum in erythrocytes, SYBR Green DNA, 72 h; series mostly up to 28.7 µM
How it was run: as §1

[16] = test system: JCK; assay: as above; settings: P. falciparum in erythrocytes, SYBR Green DNA, 72 h; series mostly up to 28.7 µM
How it was run: as §1

[17] = test system: N140; assay: as above; settings: P. falciparum in erythrocytes, SYBR Green DNA, 72 h; series mostly up to 28.7 µM
How it was run: as §1

[18] = test system: PC15; assay: as above; settings: P. falciparum in erythrocytes, SYBR Green DNA, 72 h; series mostly up to 28.7 µM
How it was run: as §1

[19] = test system: PC26; assay: as above; settings: P. falciparum in erythrocytes, SYBR Green DNA, 72 h; series mostly up to 28.7 µM
How it was run: as §1

[20] = test system: W2; assay: as above; settings: P. falciparum in erythrocytes, SYBR Green DNA, 72 h; series mostly up to 28.7 µM
How it was run: as §1

Sequence of Luciferin 4-monooxygenase (Photinus pyralis) (P08659 whole entry, looked up): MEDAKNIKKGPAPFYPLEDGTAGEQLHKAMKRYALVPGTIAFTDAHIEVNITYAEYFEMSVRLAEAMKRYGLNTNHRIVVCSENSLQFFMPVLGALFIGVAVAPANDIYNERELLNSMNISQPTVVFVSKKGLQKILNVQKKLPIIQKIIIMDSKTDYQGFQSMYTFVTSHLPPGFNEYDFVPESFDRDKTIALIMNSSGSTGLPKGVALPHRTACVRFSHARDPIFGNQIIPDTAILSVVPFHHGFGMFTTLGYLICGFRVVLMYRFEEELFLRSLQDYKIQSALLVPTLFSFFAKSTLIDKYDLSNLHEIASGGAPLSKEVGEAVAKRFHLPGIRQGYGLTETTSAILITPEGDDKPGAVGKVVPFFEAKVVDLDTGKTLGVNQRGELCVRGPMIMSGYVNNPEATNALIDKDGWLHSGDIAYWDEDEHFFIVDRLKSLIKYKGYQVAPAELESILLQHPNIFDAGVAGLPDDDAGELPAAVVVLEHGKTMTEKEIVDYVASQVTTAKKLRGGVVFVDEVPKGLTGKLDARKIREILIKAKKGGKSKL

| SMILES | outcome [1] | Potency [2] | Potency [3] | outcome [4] | Potency [5] | Potency [6] | Potency [7] | Potency [8] | Potency [9] | Potency [10] | Potency [11] | Potency [12] | Potency [13] | Potency [14] | Potency [15] | Potency [16] | Potency [17] | Potency [18] | Potency [19] | Potency [20] |
| --- | --- | --- | --- | --- | --- | --- | --- | --- | --- | --- | --- | --- | --- | --- | --- | --- | --- | --- | --- | --- |
| CN1[C@@H]2CC(OC(=O)[C@@H](CO)c3ccccc3)C[C@@H]1[C@H]1O[C@H]12 (stereo partly specified) | inactive | inactive | inactive | inactive | inactive | inactive | inactive | inactive | inactive | inactive | inactive | inactive | inactive | inactive | inactive | inactive | inactive | inactive | inactive |  |
| CCc1ccc2c(c1)N(C[C@H](C)CN(C)C)c1ccccc1S2 | inactive | 28.7 µM (active) | inactive | inactive | 10 µM (active) |  |  |  |  |  |  | inactive | inactive | 6.01 µM (active) | 7.94 µM (active) |  | inactive | inactive |  | 7.57 µM (active) |
| C(=C/c1ccccc1)/CN1CCN(C(c2ccccc2)c2ccccc2)CC1 | inactive |  |  | inactive |  | inactive | inactive | inactive | inactive | inactive | inactive | inactive | inactive | inactive | 7.94 µM (active) | inactive | inactive | inactive | inactive | 5.1 µM (active) |
| CC(=O)N1CCN(c2ccc(OC[C@@H]3CO[C@@](Cn4ccnc4)(c4ccc(Cl)cc4Cl)O3)cc2)CC1 | inactive | inactive | inactive | inactive | 11.2 µM (active) | inactive | inactive |  | inactive | inactive | inactive |  |  |  |  | inactive | inactive |  |  | inactive |
| C[N+]1(C)[C@@H]2CC(OC(=O)[C@@H](CO)c3ccccc3)C[C@@H]1[C@H]1O[C@H]12 (stereo partly specified) | inactive | inactive | inactive | inactive | inactive | inactive |  | inactive | inactive | inactive | inactive | inactive | inactive | inactive | inactive | inactive | inactive | inactive | inactive | inactive |
| OC[C@H](S)CS |  | 36.1 µM (active) | 7.21 µM (active) |  | 0.891 µM (active) | 10 µM (active) | 12.6 µM (active) | inactive | inactive | inactive | inactive | inactive | inactive | 3.38 µM (active) | 2.24 µM (active) | 10 µM (active) |  | 3.16 µM (active) | inactive | 2.39 µM (active) |
| N[C@H](COP(=O)(O)O)C(=O)O | inactive | inactive | inactive | inactive | inactive | inactive | inactive | inactive | inactive | inactive | inactive | inactive | inactive | inactive | inactive | inactive | inactive | inactive | inactive | inactive |
| COc1cc2nc(N(C)CCCNC(=O)[C@@H]3CCCO3)nc(N)c2cc1OC | inactive | inactive | inactive | inactive | inactive | inactive | inactive | inactive | inactive | inactive | inactive |  | inactive | inactive | inactive | inactive | inactive | inactive | inactive | inactive |
